In PubChem BioAssay (Tox21) one finds outcome and Potency data, which are given here for 27 compounds.

Test [1] in a line: qHTS assay for small molecule agonists of the p53 signaling pathway (AID 651631; calls by dose curve; further: nearly all actives have a fitted effect of over 15% in size). The method in brief: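 p53RE-bla HCT-116 cells; compounds 16 h, 37 °C; LiveBLAzer B/G FRET substrate 2 h RT; fluorescence intensity read-out, qHTS format.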
A short description of test [2]: qHTS assay for small molecules that induce genotoxicity in human embryonic kidney cells expressing luciferase-tagged ATAD5 (AID 651632). Further: nearly all actives have a fitted effect of over 15% in size. In short, it runs like this:
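A rise in luciferase signal from ATAD5-tagged HEK293T cells marks genetic stress. Cells were exposed to compounds for 16 hr at 37C, 5% CO2, then luciferase was quantified after a 30 min room-temperature incubation with Amplite.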

Test [3] can be described thus: qHTS assay for small molecule agonists of the p53 signaling pathway - cell viability (AID 651633; calls by dose curve;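 further: p53RE-bla HCT reporter cells with a stable beta-lactamase p53 reporter; series mostly up to about 83 µM; nearly all actives have a fitted effect of over 30% in size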). The method in brief:
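p53RE-bla cells, seeded at 4,000 per well and rested 5 h at 37 C/5% CO2, received compounds in DMSO for 16 h at 37 C. CellTiter-Glo was then added, and luminescence was read after 30 min at room temperature to gauge cytotoxicity.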

The nature of test [4]: qHTS assay for small molecules that induce genotoxicity in human embryonic kidney cells expressing luciferase-tagged ATAD5 - cell viability (AID 651634; calls by dose curve; further: nearly all actives have a fitted effect of over 25% in size). In short, it runs like this:
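Cytotoxicity counter-readout: after 15.5 hr compound treatment at 37C, live-cell protease activity in ATAD5-luciferase HEK293T cells measured by CellTiter-Fluor fluorescence, 30 min development at 37C.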

Test [5] in a line: qHTS assay for small molecule disruptors of the mitochondrial membrane potential - cell viability (AID 720634; calls by dose curve;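 further: human HepG2 liver cancer cells; series mostly up to about 83 µM; nearly all actives have a fitted effect of over 20% in size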). In short, it runs like this: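 Cytotoxicity was quantified from ATP content by CellTiter-Glo luminescence in the same wells as the MMP dye read-out. HepG2 (2,000 cells/well) were plated overnight and exposed to compounds for 1 hr at 37 C.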
(In general: qHTS replaces the single test concentration by a dilution series.)

Test [6] can be described thus: qHTS assay to test for compound auto fluorescence at 590 nm (red) in HepG2 cells (AID 720674). The method in brief: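 Compound auto-fluorescence is scored relative to Rose Bengal sodium, measured at 540/590 nm in live HepG2 cultures after 1 hr compound contact (37 C, 5% CO2).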
Test [7] is described as follows: qHTS assay to test for compound auto fluorescence at 535 nm (green) in HepG2 cells (AID 720675).
Test [8] can be described thus: qHTS assay to test for compound auto fluorescence at 460 nm (blue) in HEK293 cells (AID 720678). In short, it runs like this: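 Blue read-out at excitation 405 nm and emission 460 nm follows overnight compound exposure of HEK293 cells at 37C in 5% CO2. Activity is given as auto fluorescence equivalency to triamterene.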
A short description of test [9]: qHTS assay to test for compound auto fluorescence at 590 nm (red) in HEK293 cells (AID 720679). The method in brief: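 Red channel, Ex/Em 540/590nm; signal expressed as equivalency to Rose Bengal sodium. HEK293, 2,000 cells/well, 10% dialyzed FBS; 23 nL compound pinned after 4-5 hr attachment; overnight 37C/5% CO2 before reading.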
Test [10] in a line: qHTS assay for small molecule disruptors of the mitochondrial membrane potential (AID 720635). Further: potency means the concentration at half of the fitted maximal effect. The method in brief: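 HepG2 cells (2,000/well) attached overnight at 37C, then took compound for 1 hr at 37C, 5% CO2. Mito-MPS dye was added for 30 min; fluorescence was read at 490/535 nm (monomers) and 540/590 nm (aggregates).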

The structures appear in SMILES notation. Unmarked numbers belong to inactive results. Records with an inconclusive call do not appear. Active and inactive are the calls of the source. Unless noted, the call rests on the fitted dose curve; in most records, active means well fitted curve in the direction sought with a large enough effect in the repeat runs; inconclusive means weak or mixed curves; inactive means no such curve, though single readings can be large; an effect the other way counts as inactive or inconclusive.

Turning to `CC(=O)OC(C(=O)c1ccccc1)c1ccccc1` (centres undefined), the result in test [1], in test [2], in test [3], in test [5], in test [6] and in test [7] was inactive. Moreover, the result in test [8] and in test [9] was inactive. Moreover, the Potency result in test [4] was “inactive”.

Consider `CC(C)C(=O)c1ccccc1`, for which the compound was called inactive in [1], in test [2], in [3], in test [6], in [7] and in test [8]. Moreover, in test [9], the result was inactive. Besides, the Potency result in test [4] is “inactive”.

Regarding `CC(Cl)COP(=O)(OCC(C)Cl)OCC(C)Cl` (centres undefined), the compound was called inactive in test [1], in [2], in [3], in test [5], in [6] and in test [7]. Also, the result in test [8] and in [9] was inactive. The Potency result in [4] was “inactive”.

Regarding `Cc1ccc2c(c1)c1c3n2CCNC3CCC1` (centres undefined), the outcome in test [1], in [2], in test [3], in [5], in [6] and in [7] was inactive. Moreover, the compound was classed as inactive in test [8] and in [9]. Also, the Potency result in test [4] was “inactive”.

For the compound `CCCC(C)CC` (centres undefined), the result in test [1], in test [2], in test [3], in test [5], in test [6] and in test [7] was inactive. The call in [8] and in test [9] was inactive. Moreover, the Potency entry in test [10] is “inactive”.

On to `FC(F)(F)c1ccc(Cl)cc1Cl`, for which the outcome in test [1], in test [2], in test [3], in [5], in [6] and in [7] was inactive. Also, the call in test [8] and in [9] was inactive. In addition, in [4], the Potency entry was “inactive”.

In the case of `CC(C)CCCC(C)CC=O` (centres undefined), the outcome in test [1], in test [2], in [3], in [5], in test [6] and in [7] was inactive. Moreover, the call in test [8] and in test [9] was inactive. Besides, the Potency entry in [4] was “inactive”.

In the case of `CN(C)CCCNCCC#N`, the compound was classed as inactive in [1], in test [2], in test [3], in test [5], in test [6] and in [7]. The compound was classed as inactive in test [8] and in test [9]. Besides, the Potency result in test [4] was “inactive”.

On to `CCOC(=O)CCCCCCCCC(=O)OCC`, for which the result in test [1], in test [2], in test [3], in [6], in test [7] and in [8] was inactive. For the same compound, the compound was classed as inactive in test [9]. In addition, the Potency entry in test [4] was “inactive”.

With `Oc1ccccc1Cc1ccccc1O`, the compound was called inactive in [1], in [2], in test [3], in test [6], in [7] and in test [8]. Also, the outcome in test [9] was inactive. The Potency result in test [4] was “inactive”. The Potency in test [10] was 7.7 µM (active).

On to `CCNC(=O)NCCCOc1cccc(CN2CCCCC2)c1`, for which the result in test [1], in test [2], in test [3], in [5], in [6] and in [7] was inactive. Besides, the outcome in [8] and in [9] was inactive. The Potency entry in [4] was “inactive”.

For `CC(C)c1ccccc1O`, the result in [1], in test [2], in test [3], in test [5], in test [6] and in test [7] was inactive. Besides, the outcome in test [8] and in [9] was inactive. The Potency result in [4] was “inactive”.

Consider `C=C(C)C(=O)OC1CC(C)CC(C)(C)C1` (centres undefined), for which the call in [1], in [2], in test [3], in test [5], in test [6] and in test [7] was inactive. Also, the call in [8] and in test [9] was inactive. The Potency entry in test [4] was “inactive”.

For the compound `CCCCCC(=O)OCC`, the compound was classed as inactive in [1], in test [2], in [3], in test [5], in [6] and in test [7]. For the same compound, the result in test [8] and in test [9] was inactive. Besides, the Potency result in [4] was “inactive”.

Turning to `CN(C)CCOCCN(C)CCO`, the outcome in test [1], in test [2], in [3], in test [6], in [7] and in [8] was inactive. For the same compound, the compound was classed as inactive in test [9]. Further, the Potency entry in test [4] is “inactive”.

As for `CCOc1ccc(NC(=O)OC(C)C)cc1OCC`, the result in test [1], in test [2], in test [3], in [6], in test [7] and in test [8] was inactive. Moreover, the result in test [9] was inactive. For the same compound, the Potency entry in [4] was “inactive”.

For the compound `CCCCOC(=O)C(=O)OCCCC`, the compound was classed as inactive in [1], in test [2], in [3], in test [5], in test [6] and in test [7]. Besides, the result in test [8] and in test [9] was inactive. Moreover, the Potency result in test [4] is “inactive”.

As for `C[C@H]1O[C@H](O[C@H]2[C@H](O)[C@@H](O)[C@@H](O[C@H]3[C@H](O)[C@@H](O)[C@H](O)O[C@@H]3CO)O[C@@H]2CO)[C@H](O)[C@@H](O)[C@@H]1N[C@H]1C=C(CO)[C@@H](O)[C@H](O)[C@H]1O`, the result in [1], in test [2], in test [3], in test [5], in test [6] and in test [7] was inactive. The compound was classed as inactive in [8] and in test [9]. Also, the Potency result in test [4] and in test [10] was “inactive” in each case.

On to `SCCSCCS`, for which the outcome in test [1], in [2], in [3], in test [5], in test [6] and in [7] was inactive. For the same compound, the compound was classed as inactive in test [8] and in [9]. For the same compound, the Potency result in test [4] is “inactive”.

As to `NC(=O)NNC(N)=O`, the call in [1], in test [2], in test [3], in test [5], in test [6] and in [7] was inactive. Further, the outcome in [8] and in test [9] was inactive. In addition, in test [4], the Potency entry is “inactive”.

On to `CCCCC/C=C/CC(=O)OC`, for which the result in test [1], in test [2], in test [3], in [5], in test [6] and in test [7] was inactive. Besides, the compound was classed as inactive in test [8] and in [9]. In test [4], the Potency entry is “inactive”.

For `CO[Si](CCCCl)(OC)OC`, the outcome in test [1], in test [2], in test [3], in test [5], in test [6] and in [7] was inactive. Further, the result in test [8] and in test [9] was inactive. For the same compound, the Potency result in test [4] was “inactive”. For the same compound, in test [10], the Potency is 60.2 µM (active).

Regarding `CC1CCC(C(C)(C)S)C(=O)C1` (centres undefined), the call in [1], in test [2], in [3], in [5], in [6] and in test [7] was inactive. Besides, the outcome in test [8] and in [9] was inactive. In test [10], the Potency result was “inactive”.

With `CCC(O)C(C)(C)C` (centres undefined), the call in [1], in test [2], in [5], in test [6], in [7] and in test [8] was inactive. For the same compound, in test [9], the compound was classed as inactive. Moreover, in test [10], the Potency result is “inactive”.

On to `CC(=O)N(CC(O)CO)c1c(I)c(C(=O)NCC(O)CO)c(I)c(C(=O)NCC(O)CO)c1I` (centres undefined), for which the call in test [1], in test [2], in test [5], in test [6], in [7] and in test [8] was inactive. In addition, the compound was classed as inactive in test [9]. Further, the Potency entry in [4] is “inactive”.

`CC(=O)OCCCc1ccccc1`: the compound was called inactive in test [1], in [2], in test [5], in [6], in test [7] and in test [8]. For the same compound, the result in test [9] was inactive. Further, the Potency result in test [4] and in [10] was “inactive” throughout.

For the compound `FC(F)(F)/C(=N\OCC1OCCO1)c1ccc(Cl)cc1`, the result in [1], in [2], in [3], in [5], in [6] and in test [7] was inactive. The compound was classed as inactive in [8] and in test [9]. The Potency entry in test [10] was “inactive”.
